PubChem BioAssay (NCATS)
Records with an inconclusive call do not appear. Active and inactive are the calls of the source. Calls come from the whole dose curve; as a rule, active = well fitted cell-killing curve with a large enough effect; inconclusive = small, poorly fitted or top-dose-only effect; inactive = flat fitted curve, though single readings scatter.

Assay: Cell Viability - Mesenchymal (AID 546);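 note: cells exposed to compound for 40 hours before reading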
Details: mesenchymal cells viability, qHTS; series mostly up to 91.7 µM
Text: NIH Chemical Genomics Center [NCGC]
NIH Molecular Libraries Screening Centers Network [MLSCN]
National Institutes of Environmental Health Sciences [NIEHS]
National Toxicology Program [NTP]
We have developed a 1536-well cell-based assay for quantitative high throughput screening (qHTS) against a number of cell lines to determine in vitro cytotoxicity of small molecules. This particular assay uses the kidney mesenchymal cell line which is derived from normal human renal glomeruli.
NCGC Assay Protocol Summary:
The CellTiter-Glo luminescent cell viability assay (Promega) is a homogeneous method to measure the number of viable cells in culture. The end point readout of this assay is based on quantitation of intracellular ATP, an indicator of metabolic activity, using the luciferase reaction. Luciferase catalyzes the oxidation of beetle Luciferin to oxyluciferin and light in the presence of ATP. The luminescent signal is proportional to amount of ATP present.
Using the CellTiter-Glo luminescent cell viability assay, the amount of cellular ATP was measured in the kidney mesenchymal cell line with complete culture medium following compound treatment for 40 hours. The assay was performed in opaque white Kalypsys 1536-well plates. In the screen, tamoxifen and doxorubicin were used as positive controls. Library compounds were measured for their ability to cause acute toxicity in the cell line, as reflected by a decrease in intracellular ATP levels, in a concentration-dependent manner. […] AC50 values were determined from concentration-response data modeled with the standard Hill equation.
qHTS protocol for CellTiter Glo kidney mesenchymal cells cellular assay
[Step] [Parameter] [Value] [Description]
1. Reagent; 5 uL; 1000 kidney mesenchymal cells/well
2. Time; 5 hr; 37 °C incubation
4. Controls; 23 nL; Tamoxifen 0.34 uM to 100 uM & Doxorubicin 0.02 nM to 100 uM
5. Time; 40 hr; 37 °C incubation
6. Reagent; 5 uL; CellTiter Glo reagent
7. Time; 20 min; Room Temperature
8. Detection; Luminescence; Viewlux plate reader
Keywords: cell viability, cytotoxicity, Kidney mesenchymal cell line, luminescence, NTPHTS, NTPHTS_NCGC, NIEHS, EPA, DSSTox, MLSMR, MLSCN, NIH Roadmap, qHTS, NCGC

Which outcome does the source give for `CCC(C)(C)c1ccc(O)cc1` here?
Its outcome is “inactive”.

For `CCOC(=O)CC(SP(=S)(OC)OC)C(=O)OCC` (configuration not stated), which outcome is on record?
The outcome was “inactive”.

For `Nc1ccccc1C(=O)O`, which outcome is on record?
Its outcome is “inactive”.

Which outcome does the source give for `C[C@]12CCC(=O)C=C1CC[C@@H]1[C@@H]2CC[C@]2(C)C(=O)CC[C@@H]12` here?
Its outcome is “inactive”.

Which outcome does the source give for `Nc1ccccc1` here?
Its outcome is “inactive”.

With `COC(=O)C(c1ccccc1)C1CCCCN1` (configuration not stated) as the molecule, how does the outcome read?
Its outcome is “inactive”.

With `NCCc1ccc(O)cc1` as the molecule, how does the outcome read?
Its outcome is “inactive”.

With `CCCC(C)(COC(N)=O)COC(N)=O` as the molecule, how does the outcome read?
Its outcome is “inactive”.

For `C[C@]1(O)CC[C@H]2[C@@H]3CCC4=CC(=O)CC[C@]4(C)[C@@]3(F)[C@@H](O)C[C@@]21C`, which outcome is on record?
Its outcome is “inactive”.

For `O=C(O)CCCc1ccc(N(CCCl)CCCl)cc1`, which outcome is on record?
The outcome was “inactive”.

For `COP(=S)(OC)Oc1ccc(SC)c(C)c1`, which outcome is on record?
Its outcome is “inactive”.

Which outcome does the source give for `C[C@]12CCC(=O)C=C1CC[C@@H]1[C@@H]2CC[C@@]2(C)[C@H]1CC[C@]2(C)O` here?
Its outcome is “inactive”.

For `COc1cc(OC)c(OC)cc1C=O`, which outcome is on record?
Its outcome is “inactive”.

For `CC(C)c1cccc(C(C)C)c1O`, which outcome is on record?
The outcome was “inactive”.

For `CC(C)NC(C)C`, which outcome is on record?
Its outcome is “inactive”.

With `O=P1(N(CCCl)CCCl)NCCCO1` (configuration not stated) as the molecule, how does the outcome read?
Its outcome is “inactive”.

Which outcome does the source give for `Oc1ccc(Cl)cc1` here?
The outcome was “inactive”.
